The sample as a whole holds a higher share of hits than the screen did.
Pf Dd2 inh: qHTS Primary assay for Inhibitors of Plasmodium falciparum Dd2 growth in vitro. P. falciparum Dd2 growth, SYBR Green, 72 h. Potency, µM (top dose mostly 28.9 µM), inactives show at the highest dose activity, negative = inhibition, actives largely listed as inhibitors. actives 4.3% (n = 120,000). AID 1347417, 2020; active = well fitted inhibition curve with a large enough effect;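 also: plate controls were DMSO vehicle for no effect and reference drug for full effect; nearly all actives have a fitted effect of over 65% in size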
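Infected erythrocytes (Dd2, 0.3% parasitemia, 2.5% hematocrit final) are added to compound in RPMI-1640/Albumax II medium, grown 72 h at 37C in low oxygen, then lysed with saponin/Triton-X containing SYBR Green and read by fluorescence.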
Starred values were filed as active, the others as inactive; i = inactive; [ ] = remark or other dose. Potency is read from the fitted curve at half-maximal effect.

SMILES	Pf Dd2 inh
O=C(Nc1ccc2cn[nH]c2c1)c1ccc2c(c1)OCCN(c1ccccc1)C2	11µM*
CNC(=O)c1ccc(OC)c(-c2cc(N)nc3[nH]ccc23)c1	4%
O=C(c1ccc(-c2ccccc2CO)nc1)N1CCC(CCc2ccccc2)CC1	-9%
O=C1CCN(C2CCC2)CCCC(c2nc(-c3cccnc3)no2)CCN1 (stereo not given)	-6%
Cc1oc(-c2cccc(Cl)c2)nc1CN1CCC(C(=O)NCCCN2CCN(c3ccccc3F)CC2)CC1	-29%
Cc1cccc(C(=O)N2CC(=O)N(c3cccc(Cl)c3)CC2C)n1 (stereo not given)	4%
CCOc1ccc(N2CC(c3nc4ccccc4n3CCOc3ccc(CC)cc3)CC2=O)cc1 (stereo not given)	-27%
O=C(NC1C[C@H]2CC[C@@H](C1)N2C(=O)CC1CCCC1)c1ccncc1 (stereo not given in full)	-4%
COCCN1C(=O)c2ccccc2C(C(=O)NC(C)C)C12CCCCC2 (stereo not given)	-7%
CCc1cccc(C)c1Nc1c(-c2ccc(N(C)C)cc2)nc2cnccn12	-22%
O=C(NCCOc1ccccc1)c1ccc2c(c1)OCCN(c1ccccc1)C2	-12%[44.1 µM]
Cc1cc(C(=O)NCCCOC(C)C)c2c(C3CCNCC3)noc2n1	0%
CN(C)c1cccc(C(=O)N2CCC(c3c[nH]c4ccccc34)(c3c[nH]c4ccccc34)CC2)c1	4µM*
CC(C)(C)OC(=O)N1CCC(c2c(C(=O)NCCc3ccsc3)cnn2-c2ccccc2Cl)CC1	-6%
O=C(NC1CC(=O)N(Cc2ccccc2C(F)(F)F)C1)c1cscn1 (stereo not given)	-18%
COC1C(=O)N(c2cccc(F)c2)C12CCN(S(=O)(=O)c1ccccc1C)CC2 (stereo not given)	13µM*
Cc1ccc(C(=O)N2CCC3(CC2)SCC(=O)N3c2ccc(F)cc2)cc1[N+](=O)[O-]	i
CC(C)c1nc2ccc(C(=O)NCc3ccc(N(C)C)cc3)cc2o1	22%
CCOc1ccc(-c2oc3ccccc3c(=O)c2O)cc1OCC	10µM*
O=C(O)c1ccccc1C(=O)N1Cc2[nH]cnc2C[C@H]1c1nc(-c2ccc(C(F)(F)F)cc2)no1	-22%
CCOc1cccc(C(=O)Nc2ccc(NC(=O)c3ccc(Br)cc3)cc2)c1	i
Cc1ccn2c(Nc3c(C)cccc3C)c(-c3ccc(Cl)s3)nc2c1	7.9µM*
O=C(Cn1nc2n(c1=O)CCCC2)NCc1ccccc1	10%
COc1ccc(-c2c(C)c3cc(OC(=O)N4CCOCC4)ccc3oc2=O)cc1OC	i
O=C(O)CCCC(=O)N1Cc2ccccc2CC2(CCCN2Cc2ccccc2)C1 (stereo not given)	-7%
SMILES	Pf Dd2 inh
CCOC(=O)c1c(C)oc2nc(C)nc(NCc3ccccc3OCC)c12	8.9µM*
CCCC(=O)Nc1ccc2c(c1)nc(CN1CCN(C(=O)OCC)CC1)n2C(C)C	-7%
CC(=O)Nc1ccc(CNC2(Cc3cc(CN(C)C)on3)COC2)cc1	-7%[44.1 µM]
N#Cc1cccc(C(=O)NCC(=O)N2CCCCCCNC(=O)CC2c2ccccc2)c1 (stereo not given)	-23%
COC(=O)c1ccccc1NC(=O)Cn1cccc1-c1nc(-c2ccc(OC)c(F)c2)no1	16%
CCc1nnc2ccc(N3CCN(C)CC3)nn12	-1%
O=C(CCc1ccc(O)cc1)N[C@H]1CC[C@H](Nc2nccc(-c3cccnc3)n2)C1	11µM*
CCOc1ccc(CC(=O)NCCc2csc(-c3ccc(C)cc3)n2)cc1	10µM*
COc1cccc([C@@H]2CN(C(=O)CCCC(=O)O)C[C@H]2C(=O)O)c1	20%
CN(C)C[C@@H]1CN(c2ncccn2)C[C@H]1NS(=O)(=O)c1cccnc1	i
CC(=O)N1CCc2[nH]cnc2C12CCN(C(=O)c1ccn3nnnc3c1)CC2	-3%
COc1ccc(NC(=O)c2sc3nc4c(cc3c2N)CN(Cc2ccccc2)CC4)cc1OC	i
COc1ccc(C(=O)N[C@@H]2CN(C(=O)Nc3cccc(C#N)c3)CCC[C@H]2O)cc1	i
O=C1NCCC[C@@H]1NC(=O)[C@@H]1CN(C(=O)c2cccc(F)c2)CCN1C(=O)c1cccc(F)c1	2%
CCCn1c2ccccc2c2cnn(CC(=O)N3CCC(C)CC3)c(=O)c21	i
Cc1ccc(Cn2c(CN3CCCC(O)(CO)C3)nc3ccccc32)cc1 (stereo not given)	-11%
CN(C)c1ccc(CN2CCC3(COc4ccccc4C(=O)N3)C2)cc1 (stereo not given)	1%
Cc1cccc(CN(CCN2CCCCC2)CC2CCCN(C3CCCC3)C2)n1 (stereo not given)	-1%
CCOC(=O)CSc1ccc2nnc(CCNS(=O)(=O)c3ccccc3)n2n1	-10%
COc1cccc([S+](=O)([O-])N2CCCC3(CC(c4cccnc4)=NO3)C2)c1 (stereo not given)	5%
COc1ccc(OCc2nc3ccccc3n2Cc2ccc(C(C)(C)C)cc2)cc1	11µM*
Cc1ccccc1Nc1c(-c2cccc(Cl)c2)nc2ncccn12	-3%
COC[C@H]1CCCN1Cc1nc(C2(O)CCN(Cc3ccc(F)cc3)CC2)cs1	7.9µM*
COCCOCC(=O)N1CCCCCC1c1nnc(-c2ccccc2)o1 (stereo not given)	-5%
Cc1cc(Nc2ccc(F)cc2)nc(-n2nc(C)cc2C)n1	11µM*
SMILES	Pf Dd2 inh
O=C(Cn1nc2n(c1=O)CCN(Cc1cccc(Cl)c1)C2=O)NC1CCCC1	i
CC(C)(C)OC(=O)N1CC(Nc2ccc(O)cc2)C1	11µM*
O=C(NCc1ccccc1)c1ccc2nccn2c1	-13%[44.1 µM]
COc1cccc(C(=O)N2CCn3c(nnc3C3CC3)C2)c1	7%[44.1 µM]
CC1=C[C@@H](CNCc2ccc(C#N)cc2)[C@H](C(C)C)C[C@H]1Cc1nnc(-c2cccnc2)o1	-19%
Cc1ccc(-n2ncc(C(=O)NCCc3ccccc3)c2C2CCN(C(=O)OC(C)(C)C)CC2)c(C)c1	10µM*
CC(=O)Nc1cccc(NC(=O)CC[C@H]2NC(=O)c3ccccc3NC2=O)c1	-4%
O=C(CCc1cc(=O)[nH]o1)N[C@@H]1CCOC[C@H]1O	-9%
COc1ccccc1NC(=O)Cn1c(SCC(=O)Nc2ccc(F)cc2)nc2ccccc21	i
COc1ccc(C(=O)N2CCOCC3(CN(Cc4cccc(C#N)c4)C3)C2)cc1OC	i
COCCCn1c(C)cnc1C1CCN(C(=O)Nc2ccc3c(c2)OCCO3)C1 (stereo not given)	-18%
OCc1ccc(-c2cc(-c3ccncc3)c3cncn3c2)cc1	-6%[44.1 µM]
COc1ccccc1-c1noc(-c2nnn3c2COC(c2ccc(F)cc2)C3)n1 (stereo not given)	i
COc1ccc(C(=O)NC2CCN(c3cn[nH]c(=O)c3)CC2)cc1	i
N#Cc1cccc(CN2CCN(c3nccc(Cl)n3)C(=O)C2)c1	-22%[44.1 µM]
O=C(NCC1CCN(c2cc(-c3ccccc3)[nH]n2)CC1)c1ccc[nH]1	-25%
COc1cc(F)ccc1-c1nc(-c2c(C)noc2C)cc2c1cc(C)n2C	-2%[44.1 µM]
